# From PubChem BioAssay (NCI)
# The panel holds about 83,000 compounds, 20% with a hit somewhere; the sample as a whole holds those more often.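 Single-dose data. Exposure time 48 hours. Values below 10 considered active.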 Values without a mark were called inactive. The source made the active and inactive calls.
# How the values were obtained:
# Assay in all cases: NCI-60 one-dose screen, 48 h (100 = growth as untreated, 0 = no growth, -100 = all killed)
# Conditions in all cases: 10 µM unless noted
# DU-145 prostate = tested on: DU-145 prostate
# K-562 leukemia = tested on: K-562 leukemia
# MALME-3M melanoma = tested on: MALME-3M melanoma
# MDA-MB-231 breast = tested on: MDA-MB-231 breast
# RXF 393 renal = tested on: RXF 393 renal
# SF-268 CNS = tested on: SF-268 CNS
# SF-295 CNS = tested on: SF-295 CNS
# SF-539 CNS = tested on: SF-539 CNS
# UACC-257 melanoma = tested on: UACC-257 melanoma
# M14 melanoma = tested on: M14 melanoma
Compound,growth (DU-145 prostate),growth (K-562 leukemia),growth (MALME-3M melanoma),growth (MDA-MB-231 breast),growth (RXF 393 renal),growth (SF-268 CNS),growth (SF-295 CNS),growth (SF-539 CNS),growth (UACC-257 melanoma),growth (M14 melanoma)
CC(=O)c1cc(-c2ccccc2N)n(-c2ccc3c(c2)OCO3)c1C,9.47% (active),5.63% (active),48.7%,21.3%,39.7%,31.5%,-10% (active),-0.915% (active),76.6%,10%
CCOC(=O)C1CCN(c2ccc(N3C[C@@H](CNCc4ccc(C(=N)N)cc4)OC3=O)cc2)CC1,98.6%,99.3%,83.1%,99.8%,99.7%,100%,101%,94.4%,102%,94.7%
CCNCc1ccc(O)c2ncccc12,37%,13.9%,60.6%,46.9%,60.3%,35.2%,39.9%,25.1%,9.76% (active),33.8%
CCCCCCNc1nc(NCCCCCC)c2[nH]c(NCCCCCC)nc2n1,84.6%,-19.2% (active),60.8%,-2.45% (active),81%,52.5%,70.3%,82.6%,104%,79.5%
COc1ccc(-c2oc(=O)ccc2-c2cc(OC)c(OC)c(OC)c2)cc1O,6.81% (active),-9.26% (active),37.8%,38.6%,-38.7% (active),24.9%,-17.8% (active),-13.7% (active),47.3%,-62.5% (active)
Nc1n[nH]c2ccc([C@@H]3Nc4cc5[nH]ncc5cc4[C@H]4C5CCC(C5)[C@@H]34)cc12 (stereo not given in full),21.2%,10.6%,46.9%,12.7%,-2.95% (active),45.4%,11.8%,-11.3% (active),67.4%,-3.7% (active)
O=C(CCCCCCCCC(=O)N/N=C\c1cc(Cl)ccc1O)N/N=C\c1cc(Cl)ccc1O,30.5%,23.7%,37.6%,37%,46.7%,28.3%,21.9%,15.6%,23.6%,17.7%
CCN(CC)CCOc1nc2c3ccc(Cl)cc3nn2c2ccccc12,26.4%,1.82% (active),35.8%,21.3%,7.71% (active),44.6%,29%,17.8%,16.1%,44.5%
COc1ccc(OC)c(-c2cn3nc(-c4c[nH]c5ccc(Br)cc45)sc3n2)c1,29.3%,5.98% (active),52.2%,9.49% (active),67.8%,18.3%,54.1%,-12.8% (active),84.9%,12.7%
COc1ccc(Cc2nnc(Nc3nc4ccccc4s3)s2)cc1,109%,64.8%,100%,98%,97.8%,103%,92.9%,93.9%,99.9%,102%
Cc1c(N2CN3C[C@H](C)N4CN(c5c(C)n(C)n(-c6ccccc6)c5=O)CN5C[C@@H](C)N(C2)C3C54)c(=O)n(-c2ccccc2)n1C (stereo not given in full),112%,17.9%,104%,117%,101%,100%,99.3%,91.2%,105%,99.8%
COc1ccc(/C(C)=C(\c2ccc(Cl)cc2)c2ccc(OCCN3CCCC3)cc2)cc1,62.6%,-1.6% (active),4.84% (active),25.5%,32.6%,51.8%,-7.32% (active),45.9%,-26.8% (active),-13.7% (active)
COc1cccc(C(=O)OCC(O)C(=O)NC23CC4CC(CC(C4)C2)C3)c1 (stereo not given),106%,99.1%,99.1%,93%,109%,102%,95.9%,103%,89%,99.1%
Cn1cc(-c2nonc2-c2c[nH]c3ccc(F)cc23)c2cc(Br)ccc21,50.2%,7.64% (active),61%,34.9%,74.2%,49.9%,36.5%,67.8%,63.3%,36.5%
CC1(C)OC(=O)C(=Cc2cccc(Br)c2)C(=O)O1,112%,98.6%,108%,107%,96.4%,102%,102%,108%,85.8%,109%
Nc1ncnc2c1c(-c1ccc(Oc3ccccc3)cc1)nn2CC1SSCC1O (stereo not given),49%,11.2%,-34.8% (active),47%,17.7%,48.8%,73%,41.2%,46.6%,-73.5% (active)
CCOC(=O)/C=C/c1c(C)[nH]c(=O)[nH]c1=O,21%,101%,172%,93.1%,89.3%,96%,76.5%,98.9%,109%,97.5%
N=C(N)SCc1cccc2c(CSC(=N)N)cccc12,107%,103%,102%,98.6%,113%,97.2%,113%,100%,95.9%,105%
CCOC(=O)C/C(=N\Nc1cc(=O)[nH]c2ccc(Cl)cc12)C(=O)OCC,106%,43.9%,95.8%,98.8%,110%,98.6%,103%,98.8%,105%,95.5%
O=C1c2cc3c(cc2-c2c1c1ccc(Cl)cc1c(=O)n2C[C@H](O)CO)OCO3,3.78% (active),10.4%,-26.7% (active),19.5%,-66.6% (active),4.7% (active),-14.8% (active),-33.1% (active),-36% (active),-14.2% (active)
CCC(CC)(N(CC(=O)O)CC(=O)O)C(CC)(CC)N(CC(=O)O)CC(=O)O,119%,101%,133%,110%,120%,114%,108%,109%,100%,106%
CC[C@H](Nc1nc(N)nc(C)c1C#N)c1nc2cccc(NCCCCCC(=O)NO)c2c(=O)n1-c1ccccc1,69.5%,77.1%,52.6%,61.8%,-6.92% (active),55.7%,22.9%,45.9%,54.4%,71.3%
CCOC(=O)c1ccc2c(c1)c1c(C)c3ccncc3c(C)c1n2C,2.93% (active),7.07% (active),-40.9% (active),2.92% (active),-62.3% (active),-7.28% (active),1.65% (active),-0.581% (active),-25.9% (active),-57.2% (active)
Nc1nc(C(=O)N/N=C/c2ccc(N3CCOCC3)cc2)nn1-c1ccc(S(N)(=O)=O)cc1,105%,94%,107%,115%,108%,99%,104%,105%,107%,103%
COc1cccc2c(N=NC(=O)c3ccc(S(N)(=O)=O)cc3)c(O)[nH]c12,115%,98.5%,103%,102%,106%,106%,102%,102%,107%,102%
C/C(=N\O)C(=O)NCCCCCC(=O)Nc1ccccc1,114%,99.7%,98.9%,100%,121%,100%,101%,107%,98.6%,107%
CCn1cc(C2=C(c3cn(C)c4ncccc34)C(=O)NC2=O)c2cccnc21,80.1%,100%,73.8%,61.2%,76.9%,75.6%,61.4%,72%,102%,81.8%
